FMDV inh: blocks foot and mouth disease virus. FMDV antiviral cell-based qHTS. Potency, µM (doses to about 57.9 µM), inactives show at the top dose activity change, negative = inhibition, hits mostly inhibitors. hit rate 1.2% among 410,000. AID 1159524; calls by dose curve; tested in HEK293T cells; note: read-out not given here; nearly all actives have a fitted effect of over 45% in size
LASV entry inh: blocks Lassa virus binding to or entry into cells | Lassa virus pseudotype entry inhibition, cell reporter | Potency, µM (titrated, usually from 37.9 µM), inactives show top-dose activity change, negative = inhibition, actives largely listed as inhibitors | hit rate 1.2% among 300,000 | AID 540256; calls by dose curve; tested in HEK293 cells; note: nearly all actives have a fitted effect of over 50% in size
Sm TGR inh: inhibitors of Schistosoma mansoni thioredoxin glutathione reductase | purified TGR, DTNB reduction, TNB absorbance 405 nm | Potency, µM (doses to about 114 µM), inactives show at the top dose activity change, negative = inhibition, hits mostly inhibitors | hit rate 3% among 360,000; active = well fitted inhibition curve with a large enough effect; inconclusive = small, poorly fitted or top-dose-only effect; inactive = no such curve, though single readings can be large or run the other way; note: nearly all actives have a fitted effect of over 60% in size
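First, TGR (20 nM dispensed) and NADPH were mixed with compound. Second, a 15 min room-temperature incubation followed. Third, further NADPH and then DTNB were added to start the reaction. Finally, TNB absorbance was monitored kinetically.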
MARV entry inh: blocks Marburg virus binding to or entry into cells; hit rate 1.8% among 300,000; Potency, µM (highest dose often 37.8 µM), for inactives: at the highest dose activity change, negative = inhibition, usual class: inhibitors; AID 540276; Marburg virus pseudotyped entry inhibition, cell reporter; calls by dose curve; tested in HEK293 cells
Vaccinia Venus: inhibitors of vaccinia virus (Venus reporter); Vaccinia virus Venus reporter expression, fluorescence; Potency, µM (titrated, usually from 36.5 µM), for inactives: at the highest dose activity change, negative = inhibition, usual class: inhibitors; hit rate 0.46% among 330,000; AID 720580; calls by dose curve; tested in A549 cells; note: nearly all actives have a fitted effect of over 30% in size
VACV mCherry inh: inhibitors of vaccinia virus infection (mCherry reporter signal). hit rate 0.63% among 310,000. AID 720579. Vaccinia virus mCherry reporter infection, fluorescence. Potency, µM (titrated, usually from 36.5 µM), inactives show at the top dose activity change, negative = inhibition, hits mostly inhibitors; calls by dose curve; tested in A549 cells; note: nearly all actives have a fitted effect of over 35% in size
The depositor's hits bear a star; ! = repeats disagree; [ ] = remark or other dose. Hits are enriched below; roughly 5.4% of the tested compounds scored in any of these assays. % is set by controls: 0 for no effect and ±100 for the full control effect; potency is the fitted concentration of half-maximal effect.

`CCN(Cc1ccccc1)S(=O)(=O)c1ccc2c(c1)CC(C)N2C(=O)C1CCC1` (configuration not stated) gave FMDV inh -19.8%, LASV entry inh 2.82µM*, Sm TGR inh -0.9%, Vaccinia Venus -11.0% and VACV mCherry inh -12.8%.
Screening CS(=O)(=O)Nc1ccc(C(=O)NCCSCc2ccco2)cc1 returned FMDV inh 11.2%, LASV entry inh 1.9%, Sm TGR inh inconclusive, MARV entry inh 4.5% and Vaccinia Venus -12.1%.
For COc1ccc(S(=O)(=O)NCC(c2ccco2)S(=O)(=O)c2cccs2)cc1F (configuration not stated) the results were FMDV inh 57.8%, LASV entry inh -8.9%[46.1 µM], Sm TGR inh 0.1µM*, Vaccinia Venus -16.2% and VACV mCherry inh -10.7%.
Screening O=C(N=Nc1c(O)[nH]c2ccccc12)c1cccc(S(=O)(=O)N2CCCCC2)c1 returned FMDV inh -9.4%, LASV entry inh 12.3%, Sm TGR inh 5.4%, MARV entry inh 19.4%, Vaccinia Venus -5.5% and VACV mCherry inh inactive.
For Cc1ccc(NC(=O)Cn2cccc2)cc1Cl the results were FMDV inh -4.1%, LASV entry inh 2.6%, Sm TGR inh 31.6µM* and MARV entry inh -24.6%.
Cc1ccc2c(-c3ccnc(Nc4ccccc4)n3)c(-c3ccc(F)cc3)nn2n1 was read as LASV entry inh 25µM*.
For CCc1cccc2c(C(=O)C(NCCCOC)c3ccccc3)c[nH]c12 (configuration not stated) the results were FMDV inh -9.3%, LASV entry inh inconclusive, Sm TGR inh 4.2%, MARV entry inh 12.6µM*, Vaccinia Venus 4.6% and VACV mCherry inh inactive.
For COc1ccc(-c2cc(C(=O)N(C)CC(=O)Nc3cccc(F)c3)c3ccccc3n2)cc1OC the results were FMDV inh inconclusive, Vaccinia Venus -27.3% and VACV mCherry inh inactive.
Screening Cn1ccnc1Sc1cc(NCCCO)c([N+](=O)[O-])c2nonc12 returned FMDV inh 25.1µM*, LASV entry inh inconclusive, Sm TGR inh 0.708µM*, MARV entry inh inconclusive, Vaccinia Venus 12.6% and VACV mCherry inh -3.5%.
Screening CCOC(=O)[C@]12Cc3c(cc(OC)c(OC)c3OC)[C@H]1N(Cc1ccccc1)C(=O)c1cc(OC)ccc12 returned FMDV inh 17.8µM*, Vaccinia Venus inconclusive and VACV mCherry inh inconclusive.
CC(Sc1nc2ccccc2c(=O)n1C)C(=O)Nc1ccc2c(c1)OCCO2 (configuration not stated) was read as FMDV inh inconclusive and Sm TGR inh -5.0%.
COC(=O)[C@@H]1[C@@H](c2ccccc2)[C@H]2C(=O)c3c(OC)cc(OC)cc3O[C@@]12c1ccc(OC)cc1 was read as MARV entry inh 3.3%[14.2 µM].
For COc1ccccc1CCc1nnc(CCC(=O)N(C)Cc2cccc3cnccc23)o1 the results were FMDV inh -2.5%, LASV entry inh 9.0%[46.1 µM], Sm TGR inh -2.8%, MARV entry inh -10.6%[46.1 µM], Vaccinia Venus -15.0% and VACV mCherry inh -7.9%.
CN(C)C(CNC(=O)c1cccs1)c1cccnc1 (configuration not stated) was read as FMDV inh -10.6%, Sm TGR inh 0.1%, Vaccinia Venus -3.0% and VACV mCherry inh -8.4%.
For CCOc1ccccc1NC(=O)c1cc(S(=O)(=O)NCc2ccco2)ccc1F the results were FMDV inh 49.1% and Sm TGR inh 31.6µM*.
COc1ccc(-n2cc(CNC3CCC(O)CC3)c(-c3cccc(F)c3)n2)cc1 (configuration not stated) was read as FMDV inh -13.5%, LASV entry inh -17.3%, Sm TGR inh 8.2%, MARV entry inh 17.8µM*, Vaccinia Venus -17.0% and VACV mCherry inh -17.8%.
For CCc1nc2c(sc3nc4c(cc32)COC(C)(C)C4)c(=O)n1Cc1ccco1 the results were FMDV inh inconclusive, LASV entry inh inconclusive, Sm TGR inh inconclusive, MARV entry inh inconclusive and Vaccinia Venus -25.1%.
Screening Cc1ccnc(NC(c2ccccc2F)c2ccc3cccnc3c2O)c1 (configuration not stated) returned FMDV inh -9.9%, LASV entry inh inconclusive, Sm TGR inh 2.24µM*, MARV entry inh inconclusive, Vaccinia Venus inconclusive and VACV mCherry inh 15.8µM*.
For CCSc1ncc(Cl)c(C(=O)Nc2ccccc2)n1 the results were FMDV inh -19.0%, LASV entry inh 5.5%, Sm TGR inh -10.3%, MARV entry inh 11.9%, Vaccinia Venus -10.7% and VACV mCherry inh inactive.
For CN1CC(=O)N(CC(=O)Nc2ccc(N(C)C)cc2)c2ccccc2C1=O the results were FMDV inh -7.9%, LASV entry inh 6.9%, Sm TGR inh 50.1µM*, MARV entry inh 1.1%, Vaccinia Venus -3.6% and VACV mCherry inh -3.7%.
Screening CN(C)c1ccc(NC2=C([N+](=O)[O-])CS(=O)(=O)C2)cc1 returned LASV entry inh 13.6%, Sm TGR inh 2.24µM*, MARV entry inh 18.6%, Vaccinia Venus -3.8% and VACV mCherry inh -12.9%.
`CC(NC(=O)c1cccc(OC2CCN(C3CCN(C)CC3)CC2)c1)c1ccccc1` (configuration not stated) gave FMDV inh -7.6% and Sm TGR inh 14.1µM*.
For O=C1NC(=O)N(Cc2ccc(F)cc2)C(=O)/C1=C\c1ccc(N2CCCC2)cc1 the results were FMDV inh 0.1%, LASV entry inh inconclusive, Sm TGR inh 1.26µM*, MARV entry inh -7.9%, Vaccinia Venus 17.3% and VACV mCherry inh 3.4%.
O=C(COC(=O)/C=C/c1ccco1)NCc1ccco1 was read as FMDV inh 2.8%, LASV entry inh -2.5%, Sm TGR inh inconclusive and MARV entry inh 5.7%.
`O=C1C=CC(=O)c2c(O)c(Cl)c(Cl)c(O)c21` gave FMDV inh -11.4%, Vaccinia Venus 0.0% and VACV mCherry inh -7.0%.
Cc1cccc(N/N=C/c2ccc(O)c(O)c2O)c1 was read as FMDV inh 10.3% and Sm TGR inh 7.08µM*.
`CCCCc1nn2c(=O)cc(COC(=O)c3ccc(NC(=O)C4CCCCC4)cc3)nc2s1` gave FMDV inh inconclusive, LASV entry inh 7.4%[46.1 µM], Sm TGR inh 0.3%, Vaccinia Venus -1.4% and VACV mCherry inh -9.2%.
COc1ccc(Cn2nnnc2C(c2ccccc2Cl)N2CCN(C3CCCC3)CC2)cc1 (configuration not stated) was read as FMDV inh -6.7%, LASV entry inh -20.6%, Sm TGR inh 0.0%, MARV entry inh inconclusive and Vaccinia Venus -15.9%.
`C=CCN1CCC23c4c5ccc(O)c4OC2/C(=N/N=C2\CCC4(O)C6Cc7ccc(O)c8c7C4(CCN6CC=C)C2O8)CCC3(O)C1C5` (configuration not stated) gave FMDV inh 21.2%, Vaccinia Venus -19.0% and VACV mCherry inh -11.2%.

Source: PubChem
